Data taken from PubChem BioAssay (NCI).
The panel holds about 83,000 compounds, 20% with a hit somewhere; the sample as a whole holds those more often.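 Single-dose data. Exposure time 48 hours. Values below 10 considered active.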 Activity calls are given as the source filed them.

Columns and labels:
Assay in all cases: NCI-60 one-dose screen, 48 h (100 = growth as untreated, 0 = no growth, -100 = all killed)
Details in all cases: 10 µM
SK-MEL-2 melanoma = test system: SK-MEL-2 melanoma
EKVX NSCLC = test system: EKVX NSCLC
SN12C renal = test system: SN12C renal
UO-31 renal = test system: UO-31 renal
TK-10 renal = test system: TK-10 renal
ACHN renal = test system: ACHN renal
CAKI-1 renal = test system: CAKI-1 renal
MOLT-4 leukemia = test system: MOLT-4 leukemia
A498 renal = test system: A498 renal
CCRF-CEM leukemia = test system: CCRF-CEM leukemia

Measured: growth

c1cnc2[nH]cc(-c3nc(-c4ccsc4)cs3)c2c1
inactive: SK-MEL-2 melanoma 102% | EKVX NSCLC 42.6% | SN12C renal 92% | UO-31 renal 62.7% | TK-10 renal 138% | ACHN renal 85.3% | CAKI-1 renal 96.3% | MOLT-4 leukemia 79.6%

O=C(Nc1ccc(F)cc1)c1cc2ccccc2cc1O
inactive: SK-MEL-2 melanoma 84.7% | EKVX NSCLC 87.2% | SN12C renal 79.1% | UO-31 renal 63.9% | TK-10 renal 141% | ACHN renal 80.8% | A498 renal 69.2% | CCRF-CEM leukemia 71.6% | MOLT-4 leukemia 46.9%

CCOS(=O)(=O)c1c(C(C)C)cc(C(C)C)cc1C(C)C
inactive: SK-MEL-2 melanoma 96.9% | EKVX NSCLC 97.8% | SN12C renal 98.3% | UO-31 renal 92.2% | TK-10 renal 95.1% | ACHN renal 104% | A498 renal 117% | CCRF-CEM leukemia 121% | MOLT-4 leukemia 97.6%

COc1cc(-c2nn(-c3ccc(NC(=O)NCCNS(=O)(=O)c4ccc(F)cc4)cc3)cc2-c2ccncc2)ccc1Cl
inactive: EKVX NSCLC 33% | SN12C renal 39.9% | UO-31 renal 31.5% | TK-10 renal 28.1% | ACHN renal 23.7% | MOLT-4 leukemia 11.6%
active: SK-MEL-2 melanoma 8.8% | A498 renal -19.1% | CCRF-CEM leukemia 9.28%

COc1cc2c3c(n([C@@H]4CCOC4)c(=O)c2cc1OC)-c1cc2c(cc1C3=O)OCO2
inactive: SK-MEL-2 melanoma 94% | EKVX NSCLC 64.2% | SN12C renal 18.3% | TK-10 renal 99.7% | CAKI-1 renal 23.2% | MOLT-4 leukemia 20.4%
active: UO-31 renal 5.77% | ACHN renal 0.739%

CCOC(=O)C(C)(c1ccccc1)c1ccccc1
inactive: SK-MEL-2 melanoma 114% | EKVX NSCLC 102% | SN12C renal 102% | UO-31 renal 94% | TK-10 renal 102% | ACHN renal 112% | A498 renal 105% | CCRF-CEM leukemia 103% | MOLT-4 leukemia 109%

COc1ccc(-c2nnc(SCC(=O)Nc3ccc(C(=O)/C=C/c4ccccc4)cc3)n2-c2ccccc2)cc1OC
inactive: SK-MEL-2 melanoma 100% | EKVX NSCLC 120% | SN12C renal 84.9% | UO-31 renal 69.2% | TK-10 renal 93.1% | ACHN renal 98.9% | A498 renal 82.5% | CCRF-CEM leukemia 93.6% | MOLT-4 leukemia 59.7%

CCN(CC)CCOc1cccc2c1C(=O)c1ccccc1C2=O
inactive: SK-MEL-2 melanoma 91.8% | EKVX NSCLC 95.2% | SN12C renal 90.9% | UO-31 renal 62.2% | TK-10 renal 97.6% | ACHN renal 92.5% | A498 renal 87.5% | CCRF-CEM leukemia 92.6% | MOLT-4 leukemia 96.4%

Nc1nc(-c2cccnc2)nc2c1sc(=S)n2-c1ccccc1
inactive: SK-MEL-2 melanoma 101% | EKVX NSCLC 101% | SN12C renal 98.6% | UO-31 renal 97.2% | TK-10 renal 93.5% | ACHN renal 107% | CAKI-1 renal 98.7% | MOLT-4 leukemia 96.9%

CN(C)CCN(Cc1ccccc1)c1ccc2ccccc2n1
inactive: SK-MEL-2 melanoma 103% | EKVX NSCLC 109% | SN12C renal 93.8% | UO-31 renal 76.2% | TK-10 renal 93.1% | ACHN renal 95.8% | A498 renal 119% | CCRF-CEM leukemia 88.6% | MOLT-4 leukemia 104%

COc1cc(-c2nn(-c3cccc(NC(=O)CCNc4ccc(N5CCOCC5)cc4)c3)cc2-c2ccncc2)ccc1Cl
active: MOLT-4 leukemia 3.1%
inactive: SK-MEL-2 melanoma 10.3% | EKVX NSCLC 39.4% | SN12C renal 27.6% | UO-31 renal 27.3% | TK-10 renal 24.7% | ACHN renal 15.8% | A498 renal 18.3% | CCRF-CEM leukemia 10.9%

O=C(Nc1cccc2c1CCCC2)c1cc2ccccc2cc1O
inactive: SK-MEL-2 melanoma 41.1% | EKVX NSCLC 59.8% | SN12C renal 25.6% | UO-31 renal 17.5% | TK-10 renal 88.1% | ACHN renal 38.4% | A498 renal 10.6% | CCRF-CEM leukemia 20.9% | MOLT-4 leukemia 20.6%

COc1cc(C(=O)n2nc(-c3cc(OC)c(OC)c(OC)c3)nc2N)cc(OC)c1OC
inactive: SK-MEL-2 melanoma 91.2% | EKVX NSCLC 90.6% | SN12C renal 109% | UO-31 renal 83.2% | TK-10 renal 98.1% | ACHN renal 95.8% | A498 renal 77.6% | CCRF-CEM leukemia 96.7% | MOLT-4 leukemia 81.5%

O=C(Nc1ccc2c(O)cc(S(=O)(=O)O)cc2c1)c1ccc([N+](=O)[O-])cc1
inactive: SK-MEL-2 melanoma 102% | EKVX NSCLC 93.7% | SN12C renal 98.8% | UO-31 renal 91.4% | TK-10 renal 102% | ACHN renal 107% | A498 renal 97.9% | CCRF-CEM leukemia 88.5% | MOLT-4 leukemia 63.7%

COc1cc(-c2nn(-c3cccc(NC(=O)NCCNS(=O)(=O)c4ccc(Cl)cc4)c3)cc2-c2ccncc2)ccc1Cl
inactive: EKVX NSCLC 29.8% | SN12C renal 35.5% | UO-31 renal 21.1% | ACHN renal 11.3% | MOLT-4 leukemia 12.1%
active: SK-MEL-2 melanoma 2.83% | TK-10 renal 5.09% | A498 renal -10.5% | CCRF-CEM leukemia 9.85%

CCN(CC)CCCOc1cccc2c1C(=O)c1cccc(OCCCN(CC)CC)c1C2=O
active: MOLT-4 leukemia 4.98%
inactive: SK-MEL-2 melanoma 42.1% | EKVX NSCLC 54.5% | SN12C renal 31.2% | UO-31 renal 16% | TK-10 renal 38.8% | ACHN renal 22.7% | A498 renal 46.4% | CCRF-CEM leukemia 25%

S=C(SSC(=S)N(c1ccccc1)c1ccccc1)N(c1ccccc1)c1ccccc1
inactive: SK-MEL-2 melanoma 95.1% | EKVX NSCLC 118% | SN12C renal 94.5% | UO-31 renal 97.1% | TK-10 renal 95.3% | ACHN renal 114% | A498 renal 114% | CCRF-CEM leukemia 87.9% | MOLT-4 leukemia 93.9%

CCN1CCN(CCC(=O)Nc2cccc(-n3cc(-c4ccncc4)c(-c4ccc(Cl)c(OC)c4)n3)c2)CC1
active: SK-MEL-2 melanoma -19.5% | A498 renal -14.1% | CCRF-CEM leukemia 1.32% | MOLT-4 leukemia 2.89%
inactive: EKVX NSCLC 54.5% | SN12C renal 38.8% | UO-31 renal 34.6% | TK-10 renal 44.7% | ACHN renal 37.2%

CN(C)CCCSc1ccccc1NC1=C(Cl)C(=O)C(Nc2ccccc2SCCCN(C)C)=C(Cl)C1=O
inactive: SK-MEL-2 melanoma 43.8% | EKVX NSCLC 67.5% | UO-31 renal 35% | TK-10 renal 13.8% | A498 renal 105%
active: SN12C renal -61.2% | ACHN renal -20.6% | CCRF-CEM leukemia -15.2% | MOLT-4 leukemia -34%

COC(=O)C1(O)NC(=C(C#N)C#N)C(C#N)=C1C(=O)c1ccc(OC)c(OC)c1 (stereo not drawn)
inactive: SK-MEL-2 melanoma 104% | EKVX NSCLC 113% | SN12C renal 96.7% | UO-31 renal 86.7% | TK-10 renal 122% | ACHN renal 108% | A498 renal 93.6% | CCRF-CEM leukemia 92.1% | MOLT-4 leukemia 92.1%

O=C(CC(CC(=O)c1ccccc1)c1ccccc1O)c1ccccc1
inactive: SK-MEL-2 melanoma 91.3% | EKVX NSCLC 95% | SN12C renal 96.2% | UO-31 renal 78.4% | TK-10 renal 98.6% | ACHN renal 99.3% | A498 renal 97.5% | CCRF-CEM leukemia 98.6% | MOLT-4 leukemia 105%

COC1OC(COS(=O)OC)C(O)C(O)C1OS(=O)OC (stereo not drawn)
inactive: SK-MEL-2 melanoma 112% | EKVX NSCLC 103% | SN12C renal 106% | UO-31 renal 88.8% | TK-10 renal 88.6% | ACHN renal 106% | A498 renal 116% | CCRF-CEM leukemia 101% | MOLT-4 leukemia 92.1%

CCNCC(=O)Nc1ccc(C(=O)OCC)cc1
inactive: SK-MEL-2 melanoma 102% | EKVX NSCLC 104% | SN12C renal 98.6% | UO-31 renal 95% | TK-10 renal 86.2% | ACHN renal 108% | A498 renal 86% | CCRF-CEM leukemia 96.4% | MOLT-4 leukemia 87.5%

COc1cc(-c2nn(-c3cccc(NC(=O)CCN4CCN(Cc5ccccc5)CC4)c3)cc2-c2ccncc2)ccc1Cl
active: SK-MEL-2 melanoma -31.2% | A498 renal -8.39% | CCRF-CEM leukemia 4.24% | MOLT-4 leukemia 5.06%
inactive: EKVX NSCLC 48.2% | SN12C renal 41.7% | UO-31 renal 15.6% | TK-10 renal 26.1% | ACHN renal 24.1%

CCOC(=O)c1cc(C(=O)c2cc(OC)c(OC)c(OC)c2)n2nc(C)ccc12
inactive: SK-MEL-2 melanoma 27.7% | EKVX NSCLC 88.3% | SN12C renal 60.1% | UO-31 renal 39.9% | TK-10 renal 78% | ACHN renal 49.4% | A498 renal 23.4% | CCRF-CEM leukemia 17.1% | MOLT-4 leukemia 18.4%

COc1cc(-c2nn(-c3cccc(NC(=O)NCCNC(=O)c4cccc(C(F)(F)F)c4)c3)cc2-c2ccncc2)ccc1Cl
inactive: SK-MEL-2 melanoma 21.5% | EKVX NSCLC 60.1% | SN12C renal 75.2% | UO-31 renal 62.1% | TK-10 renal 90% | ACHN renal 48.4% | A498 renal 33% | CCRF-CEM leukemia 20.6% | MOLT-4 leukemia 27.3%

Nc1ccc(/C=N/Nc2ccnc3c(O)cccc23)c2cccnc12
inactive: SK-MEL-2 melanoma 74.1% | EKVX NSCLC 61.8% | SN12C renal 76.9% | UO-31 renal 55.8% | TK-10 renal 97.7% | ACHN renal 52.9% | A498 renal 118% | CCRF-CEM leukemia 14.4% | MOLT-4 leukemia 14.5%

S=C(NCc1ccccc1)NCc1ccccc1
inactive: SK-MEL-2 melanoma 97.9% | EKVX NSCLC 102% | SN12C renal 96.3% | UO-31 renal 87.1% | TK-10 renal 83.2% | ACHN renal 105% | A498 renal 80% | CCRF-CEM leukemia 95.9% | MOLT-4 leukemia 94.9%

CN(C)CCCOc1cccc(NC2=C(Cl)C(=O)C(Nc3cccc(OCCCN(C)C)c3)=C(Cl)C2=O)c1
inactive: A498 renal 44.5%
active: SK-MEL-2 melanoma -65.6% | EKVX NSCLC -95.8% | SN12C renal -69.2% | UO-31 renal -92.7% | TK-10 renal -99.3% | ACHN renal -98.3% | CCRF-CEM leukemia -37.6% | MOLT-4 leukemia -37.1%
